Only some compounds are listed: those with a hit (about 19% of all), similar ones and a draw of the others.
IL-1B inflam inh – blocks inflammasome-driven IL-1 beta release | THP-1 LPS/ATP IL-1B secretion, AlphaLISA, 16 h; stronger effect = lower value | activity change, % at 57.5 µM | 4.7% of 360,000 active | AID 743279; in the data active means activity change below about -50%; inconclusive means mostly about -30% to -49%
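THP-1 cells pretreated 1 hr with compounds (up to 57.5 uM final), then stimulated with LPS (250 ng/mL final) plus ATP (1.25 mM final); secreted IL-1B measured by AlphaLISA after 16 hr, decreased signal indicating inhibition.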
TDP1 inh – blocks human tyrosyl-DNA phosphodiesterase 1 | recombinant TDP1, AlphaScreen DNA substrate cleavage | Potency, µM (titrated, usually from 130 µM), without a hit: at the highest dose activity change, negative = inhibition, actives largely listed as inhibitors | 0.28% of 350,000 active | AID 485290; further: potency means the concentration at half of the fitted maximal effect; nearly all actives have a fitted effect of over 40% in size
Target sequence (Q9NUW8 whole entry, looked up): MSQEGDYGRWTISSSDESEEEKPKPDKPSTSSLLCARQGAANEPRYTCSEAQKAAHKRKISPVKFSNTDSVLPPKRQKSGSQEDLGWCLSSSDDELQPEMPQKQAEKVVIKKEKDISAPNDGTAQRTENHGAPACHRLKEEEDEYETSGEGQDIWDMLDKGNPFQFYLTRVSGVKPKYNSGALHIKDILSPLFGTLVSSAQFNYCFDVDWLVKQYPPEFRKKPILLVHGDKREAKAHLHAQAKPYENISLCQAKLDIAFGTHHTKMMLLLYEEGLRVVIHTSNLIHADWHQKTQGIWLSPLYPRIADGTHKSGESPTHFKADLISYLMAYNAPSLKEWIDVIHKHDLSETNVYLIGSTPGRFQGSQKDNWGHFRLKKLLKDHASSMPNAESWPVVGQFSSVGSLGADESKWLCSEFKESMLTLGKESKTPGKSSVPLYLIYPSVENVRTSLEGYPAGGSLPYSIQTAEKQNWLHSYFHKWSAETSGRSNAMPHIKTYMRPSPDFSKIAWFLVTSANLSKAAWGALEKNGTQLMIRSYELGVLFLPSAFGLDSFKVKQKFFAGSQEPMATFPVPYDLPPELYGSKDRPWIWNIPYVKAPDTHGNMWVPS
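Tdp1 1 nM final; 15 min RT w/ cpd; substrate 15 nM, 5 min; beads 10 ug/ml, 10 min; AlphaScreen read. Neg ctrl: no enzyme.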
ELG1 DNA repair – inhibitors of ELG1-dependent DNA repair in HEK293T cells | HEK293T ELG1-luciferase reporter, luminescence, 16 h; DNA damage induced by 5-fluorouridine | Potency, µM (series often up to 46.1 µM), for inactives: at the top dose activity change, negative = inhibition, actives largely listed as inhibitors | 2.3% of 330,000 active | AID 504467; further: potency means the concentration at half of the fitted maximal effect; nearly all actives have a fitted effect of over 55% in size
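Step one: seed 2,000 cells per well. Step two: pin-transfer compound or DMSO alongside 5-fluorouridine. Step three: incubate 16 hr, 37 °C, 5% CO2. Step four: add ONE-Glo, wait 30 min, read luminescence.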
Giardia killer – Giardia lamblia killing | Giardia lamblia trophozoite viability | AID 540267 | 0.15% of 340,000 active | activity change, % at 7.66 µM, hits read low; in the data active means activity change below about -80%; inconclusive means between about -30% and that limit;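 further: parasites exposed to compound for two days anaerobically before the ATP read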
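ATP-content bioluminescence gauges trophozoite survival. Cells (100/well) receive compound and incubate anaerobically for 48 hrs at 37 deg C; detection reagent follows for 15-30 min at room temperature.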
DT40 TDP1 no CPT – qHTS for Inhibitors of human tyrosyl-DNA phosphodiesterase 1 (TDP1): qHTS in cells in absence of CPT. DT40 Tdp1-/- hTDP1 cells, no CPT, ATP luminescence, 48 h. Potency, µM (top dose mostly 46.2 µM), inactives show at the top dose activity change, negative = growth inhibition, actives largely listed as inhibitors. 15% of 420,000 active; further: potency means the concentration at half of the fitted maximal effect; nearly all actives have a fitted effect of over 55% in size
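Growth of hTDP1-complemented DT40 Tdp1-knockout cells is measured by ATP luminescence after at least 48 hr compound exposure at 37 °C, with DMSO substituting for the 20 nM CPT used in the parallel screen.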
DT40 TDP1 CPT – DT40-hTDP1 cell growth loss with CPT. chicken DT40 Tdp1-/-;hTDP1 cells + 20 nM CPT, ATP luminescence, 48 h. 12% of 420,000 active. Potency, µM (doses to about 46.2 µM), for the others: at the highest dose activity change, negative = growth inhibition, most hits filed as inhibitors; further: potency means the concentration at half of the fitted maximal effect; nearly all actives have a fitted effect of over 55% in size
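Cell growth measured by CellTiter-Glo luminescence after a minimum 48 h, 37 C compound exposure with 20 nM CPT in Tdp1-knockout DT40 cells stably expressing hTDP1, seeded 400/well; qHTS titration format.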
Active calls of the source: *; ? = inconclusive; · = not tested or not shown; ! = a repeat was not active; [ ] = remark or other dose. Unless noted, the call rests on the fitted dose curve; in most records, active means well fitted curve in the direction sought with a large enough effect; inconclusive means small, poorly fitted or top-dose-only effect, or another doubt; inactive means no such curve, though single readings can be large; an effect the other way counts as inactive or inconclusive. On the % scale 0 is the no-effect control and ±100 the full control effect.

SMILES	IL-1B inflam inh	TDP1 inh	ELG1 DNA repair	Giardia killer	DT40 TDP1 no CPT	DT40 TDP1 CPT
COC(=O)c1ccccc1NC(=O)c1ccc(-c2cccc(Cl)c2)o1	29	3%	?	-2	-28%	-8%
CC(=O)Nc1cccc(-c2ccnc3c2CC(C)(C(=O)Nc2cccc(Oc4ccccc4)c2)O3)c1 (stereo not given)	-19	·	·	·	21µM*	16µM*
CC(=O)Nc1ccc(N=Cc2c(O)c(C(=O)Nc3ccccc3)cc3ccccc23)cc1	57	-3%	?	-4	16µM*	?
O=C(Cn1cncn1)N/N=C/c1cccc(Cl)c1	4	·	10%	-15	-13%	8%
COc1ccc(OC)c(CCNC(=O)c2cc3cccc4c3n2CC(C)S4)c1 (stereo not given)	·	6%	·	·	5.2µM*	5.8µM*
CCn1nnnc1-c1ccc(OC)c(S(=O)(=O)Nc2ccccc2OC)c1	8	·	·	·	-17%	0%
CCOC(=O)c1cn(-c2c(C)n(C)n(-c3ccccc3)c2=O)c2c(F)c(F)c(F)cc2c1=O	-7	·	-4%	4	9%	7%
O=[N+]([O-])c1ccc2nc(Cl)nc(-c3ccccc3)c2c1	-5	·	0%	8	7.3µM*	12µM*
O=C(Nc1nc(-c2ccc(Cl)cc2)cs1)C1=COCCO1	-84*	4%	?	5	23µM*	23µM*
Cc1ccn(C(C)CC(=O)Nc2ccc(-c3ccno3)cc2)n1 (stereo not given)	-4	4%	-13%	4	9%	-6%
Cc1cc(NCCCn2ccnc2)n2nc(C)c(-c3ccccc3)c2n1	-22	5%	?	-17	-22%	?
N#CC(c1cccc([N+](=O)[O-])c1)C(CC(=O)c1ccccc1)c1ccccc1 (stereo not given)	-6	·	·	·	23µM*	18µM*
CCc1cc(-c2oncc2-c2ccc(OC)cc2)c(O)cc1OC	·	8%	·	·	·	·
Cc1nc([N+](=O)[O-])c(Br)n1CC(=O)c1cccc([N+](=O)[O-])c1	-98*	-5%	17%	-15	16µM*	15µM*
Cc1ccc(Cn2c(CNS(=O)(=O)c3c(C)cc(C)cc3C)nc3cccnc32)cc1	·	5%	·	·	?	16µM*
CC(=O)Nc1sc2c(c1CN1CCN(c3ccc(F)cc3)CC1)CCCC2	-10	9%	?	13	15µM*	?
CC(C)(C)NCC(O)c1ccc(O)c(CO)n1 (stereo not given)	·	·	·	·	-4%	3%
COc1ccnc(Oc2ccc(F)cc2)c1C(=O)N/C=N/OCc1ccc(F)cc1Cl	-64*	8%	?	-2	?	?
Cc1cc(-c2csc(NC(=O)c3ccc(=O)[nH]c3)n2)c(C)n1Cc1ccco1	38	2.2µM*	1%	10	?	-7%
COCCCNc1cc(C)nc2ccccc12	19	-4%	-17%	10	9%	-4%
Cc1cccc(NC(=S)NNC(=O)c2ccccc2OC(F)F)c1	-4	10%	-9%	5	29µM*	23µM*
COc1ccc(NC(=O)Cn2c(SCc3ccc(C)cc3)nc3cccnc32)cc1OC	·	9%	·	·	1.6µM*	2.3µM*
COc1ccc(CCNC(=O)c2nc(-c3cccs3)no2)cc1OC	16	8%	9.2µM*	-3	?	?
COC(=O)COc1ccc(S(=O)(=O)Nc2cc([N+](=O)[O-])ccc2C)cc1	39	1%	2%	-7	-5%	1%
Cc1ccc(C)n1-c1nnc(N2CCCC(C(=O)NCc3cccc(Cl)c3)C2)s1 (stereo not given)	·	5%	·	·	12µM*	21µM*
SMILES	IL-1B inflam inh	TDP1 inh	ELG1 DNA repair	Giardia killer	DT40 TDP1 no CPT	DT40 TDP1 CPT
Cc1ccccc1C1CC(c2ccc(Br)cc2)Nc2nc(N)nn21 (stereo not given)	?	3%	1%	-27	-28%	-22%
CCN(CC)CC(=O)Nc1ccc(-c2nc3cc(NC(=O)CN(CC)CC)ccc3o2)cc1	-13	5%	?	?	18µM*	21µM*
COc1cc(-c2n[nH]c(=S)n2-c2ccc(C)cc2)cc(OC)c1OC	-18	6%	?	1	-17%	16µM*
Cc1nn(-c2ccccc2)c2sc(C(=O)Nc3ccccc3Br)cc12	·	-6%	·	·	·	·
COC(=O)c1ccccc1NC(=O)Cn1cnc2cc(C)c(C)cc21	30	5%	?	7	23µM*	15µM*
CC1=CCC(C(=O)O)C(C(=O)NC2CCCCC2)C1 (stereo not given)	0	32µM*	-2%	6	0%	8%
Cc1nc2ccccc2c(C)c1CC(=O)OC(C)C(=O)NC1(C#N)CCCCC1 (stereo not given)	-1	-3%	-1%	-7	-13%	-4%
Cc1ccc(Cn2c(CN3CCC(C(=O)NCC(C)c4ccccc4)CC3)cc3ccccc32)cc1 (stereo not given)	·	-1%	·	·	26µM*	?
Cc1ccc2oc(-c3ccc(C)c(NC(=O)COc4ccccc4C)c3)nc2c1	·	·	·	·	?	-14%
CN(C)S(=O)(=O)c1ccc(NC(=O)COc2ncnc3sccc23)cc1	14	8%	-4%	29	2%	-5%
CN(CC(=O)Nc1cccc(F)c1)C(=O)c1cc(-c2ccccc2)nc2ccccc12	-24	-5%	?	-1	?	?
COc1cc(NC(=O)CC2C(=O)N(c3cccc(C)c3)C(=O)N2Cc2ccc(F)cc2)cc(OC)c1 (stereo not given)	·	8%	·	·	21µM*	?
N#CCC(=O)Nc1ccc(C(=O)OCC(=O)c2ccc3c(c2)OCO3)cc1	?	-4%	?	8	-17%	4%
CC1=C(C(=O)N2CCN(c3ccccc3)CC2)C2(CCCCC2)OC1=O	·	7%	·	·	-27%	-24%
COC(=O)c1c(NS(=O)(=O)Cc2ccccc2)sc2c1CCCC2	36	4%	-2%	-13	-2%	-10%
O=C(N/N=C/c1c(O)ccc2ccccc12)c1[nH]ncc1Br	99	3%	?	7	4.6µM*	2.6µM*
Cc1ccc(NC(=O)COc2ccccc2C(=O)Nc2ccccc2)cc1Cl	-3	5%	16µM*	-7	6%	18%
COc1ccccc1-c1cccc([C@@H]2C[C@H]3[C@H](CON3C)CN2S(=O)(=O)c2ccccc2C)c1	-8	·	·	10	21µM*	15µM*
CC1(C)C=Cc2cc3ccc(=O)oc3cc2O1	-10	-10%[56.1 µM]	?	7	8.2µM*!	15µM*!

Assay outcomes deposited in PubChem BioAssay by National Center for Advancing Translational Sciences (NCATS).
